In PubChem BioAssay (NCATS):
Records with an inconclusive call do not appear. A call without a number means that no potency is given here. Activity calls are given as the source filed them. Calls come from the whole dose curve; as a rule, active = well fitted curve in the direction sought with a large enough effect; inconclusive = small, poorly fitted or top-dose-only effect, or another doubt; inactive = no such curve, though single readings can be large; an effect the other way counts as inactive or inconclusive.

Tests used:
[1] = OV-KATE Cancer Cell Toxicity qHTS against the NCATS CANVASS Library (AID 1347345)
How it was run: (§1)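 ATP content after 72 h treatment, detected by CellTiter-Glo luminescence (15min room-temperature development), reflects cell viability. Wells contained 1000 cells and received compounds at 11 concentrations.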

[2] = OV-SAHO Cancer Cell Toxicity qHTS against the NCATS CANVASS Library (AID 1347348); note: nearly all actives have a fitted effect of over 55% in size; note: potency is the fitted concentration of half-maximal effect
How it was run: as §1

[3] = U-118MG Cancer Cell Toxicity qHTS against the NCATS CANVASS Library (AID 1347351); note: potency is the fitted concentration of half-maximal effect
How it was run: as §1

[4] = A2780 Cisplatin Sensitive Ovarian Cancer Cell Toxicity qHTS against the NCATS CANVASS Library (AID 1347353); note: nearly all actives have a fitted effect of over 60% in size; note: potency is the fitted concentration of half-maximal effect
How it was run: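 Cells are plated at 750 per well and rest for 4 hours. Compounds are added across eleven concentrations, and incubated 72 hours before ATP is quantified by luminescence.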

[5] = UWB1.289-WTBRCA1 Cancer Cell Toxicity qHTS against the NCATS CANVASS Library (AID 1347354)
How it was run: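 First, 1000 cells go into each well and rest for 4 hours. Next, an 11-point dilution range is pinned in. Plates then incubate 72 hours before CellTiter-Glo addition and luminescence reading.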

[6] = HEK293 12hr Apoptosis Induction qHTS against the NCATS CANVASS Library (AID 1347361)
How it was run: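 Apoptosis in HEK293 was scored as caspase-3/7 luminescence following 12 h treatment with a compound concentration series in qHTS format.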

[7] = molecular target: Luciferin 4-monooxygenase (Photinus pyralis) (UniProt P08659); experiment: Firefly luciferase counterscreen qHTS: Assay Interference Panel against the NCATS CANVASS Library (AID 1347363); note: series mostly up to about 57 µM
How it was run: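 Purified P. pyralis luciferase (0.04 ug/mL, 4x reagent) added to Tris-acetate buffer with 0.013 mM D-luciferin, 0.013 mM ATP and 13.3 mM Mg-acetate; compounds preincubated 15 min, then luminescence read after 5 min, RT.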

[8] = KB-8-5-11 Cancer Cell Toxicity qHTS against the NCATS CANVASS Library (AID 1347364); note: nearly all actives have a fitted effect of over 75% in size; note: potency is the fitted concentration of half-maximal effect
How it was run: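 Terse: KB-8-5-11, 500 cells/well, 72 hr, 37C/5% CO2, 11-pt titration, CellTiter-Glo readout; confirmatory runs ± 1uM tariquidar in medium.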

[9] = SDT Cancer Cell Toxicity qHTS against the NCATS CANVASS Library (AID 1347365); note: nearly all actives have a fitted effect of over 60% in size; note: potency is the fitted concentration of half-maximal effect
How it was run: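 Cytotoxicity is measured from cellular ATP: compounds in an 11-point concentration series are pinned onto SDT cells, incubated 72 hr at 37C, then CellTiterGlo is added and luminescence read.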

[10] = qHTS for Hypoxia signaling pathway (HIF-1) antagonists against the NCATS CANVASS Library (AID 1347374); note: nearly all actives have a fitted effect of over 60% in size; note: potency is the fitted concentration of half-maximal effect
How it was run: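 Antagonism scored as loss of CoCl2-driven (60 uM stock added) HRE beta-lactamase signal, read by CCF4 FRET at 460/530 nm. Compounds were tested in an 11-point series on ME-180 reporter cells for 17 hrs at 37C, with parallel CellTiter-Glo cytotoxicity.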

[11] = qHTS for activators of Nrf2/ARE signaling pathway screened against the NCATS CANVASS Library (AID 1347391); note: nearly all actives have a fitted effect of over 60% in size; note: potency is the fitted concentration of half-maximal effect
How it was run: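 Beta-lactamase reporter signal, read as 460 and 530 nm emission under 405 nm excitation after 2 h CCF4 loading, reflected ARE activation in HepG2 cells treated 16 h with an 11-point series.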

[12] = qHTS for inhibitors of Wild type Zika virus screened against the NCATS CANVASS Library (AID 1347396);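 note: ATP luminescence of surviving cells so rescue from viral cell killing; series mostly up to about 46 µM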
How it was run: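 Protection against wild-type Zika cytopathic effect is measured in African green monkey Vero 766 cells exposed to an 11-point compound series. Surviving cells are quantified by CellTiter Glo luminescence after 72 h.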

[13] = Viability qHTS for inhibitors of the SERCaMP assay screened against the NCATS CANVASS Library (AID 1347400); note: nearly all actives have a fitted effect of over 70% in size; note: potency is the fitted concentration of half-maximal effect
How it was run: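 Seed SH-SY5Y-GLuc SERCaMP MJH297 cells at 1000 per well, incubate 4 h, add compounds across an 11-point range, incubate 48 h at 37C, then add CellTiter-Glo and read luminescence.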

[14] = Redox Reaction Profiling qHTS: Assay Interference Panel against the NCATS CANVASS Library (AID 1347401)
How it was run: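 Fluorescence read-out (525 nm excitation, 598 nm emission) at time zero and after 15 min in the dark tracked resorufin formation. Mix: 5 uM resazurin, 200 uM DTT, HEPES pH 7.3 buffer with NaCl.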

[15] = HEK293 18hr Apoptosis Induction qHTS against the NCATS CANVASS Library (AID 1347357)
How it was run: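 Luminescent caspase-3/7 signal is measured in HEK293 cells exposed for 18 hours to an 11-point concentration series; doxorubicin serves as the plate control.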

[16] = HPAF-II 12hr Apoptosis Induction qHTS against the NCATS CANVASS Library (AID 1347358)
How it was run: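 Cells plated at 500 per well are dosed with compound and incubated 12 hours at 37 degrees C. Caspase-Glo 3/7 reagent is added and, after 15 min at room temperature, luminescence proportional to caspase activity is measured.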

[17] = MCF7 Cancer Cell Toxicity qHTS against the NCATS CANVASS Library (AID 1347369)
How it was run: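 Cytotoxicity is measured by ATP content: MCF7 cells at 500 per well receive an 11-point compound series and, after 72 hr at 37C, are lysed with CellTiterGlo for luminescence.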

[18] = SW1088 Cancer Cell Toxicity qHTS against the NCATS CANVASS Library (AID 1347350); note: nearly all actives have a fitted effect of over 75% in size
How it was run: as §1

[19] = qHTS for Antimalaria activity screened against the NCATS CANVASS Library (AID 1347380); note: nearly all actives have a fitted effect of over 40% in size; note: potency is the fitted concentration of half-maximal effect
How it was run: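 Compounds are titrated over 11 concentrations onto Dd2 parasite cultures (0.3% parasitemia, 2.5% hematocrit). Growth over 72 h at 37C in low oxygen is measured as SYBR Green DNA fluorescence after lysis.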

Sequence of Luciferin 4-monooxygenase (Photinus pyralis) (P08659 whole entry, looked up): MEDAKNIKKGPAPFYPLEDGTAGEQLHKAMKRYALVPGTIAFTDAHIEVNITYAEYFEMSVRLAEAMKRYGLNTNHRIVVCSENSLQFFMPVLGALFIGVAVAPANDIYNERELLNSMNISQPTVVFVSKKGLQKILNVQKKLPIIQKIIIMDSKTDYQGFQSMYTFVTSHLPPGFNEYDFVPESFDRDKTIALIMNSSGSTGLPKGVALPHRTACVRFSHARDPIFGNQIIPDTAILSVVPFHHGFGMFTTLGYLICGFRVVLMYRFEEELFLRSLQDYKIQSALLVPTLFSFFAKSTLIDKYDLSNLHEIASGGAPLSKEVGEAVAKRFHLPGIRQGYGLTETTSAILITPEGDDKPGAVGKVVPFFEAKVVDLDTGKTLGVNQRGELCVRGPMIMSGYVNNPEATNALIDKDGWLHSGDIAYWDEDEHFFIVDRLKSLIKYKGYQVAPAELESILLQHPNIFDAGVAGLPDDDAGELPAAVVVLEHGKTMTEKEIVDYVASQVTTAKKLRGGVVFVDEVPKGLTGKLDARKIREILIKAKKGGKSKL

With COC(=O)[C@@]1(C)CCC[C@]2(C)c3cc(OC)ccc3CC[C@@H]12 the Potency [1] was “inactive”, the Potency [2] was “inactive” and the Potency [3] was “inactive”. The Potency [4] was “inactive”, the Potency [5] was “inactive” and the outcome [6] was “inactive”. For the same molecule, the Potency [7] was “inactive”, the Potency [8] was “inactive” and the Potency [9] was “inactive”. The Potency [10] was “inactive”, the Potency [11] was “inactive” and the outcome [12] was “inactive”. For the same molecule, the Potency [13] was “inactive” and the Potency [14] was “inactive”.
In the case of COc1cc2c(cc1OC)[C@@H](c1ccc3c(c1)OCO3)C(C)[C@@H](C)C2=O (stereo not given in full), the Potency [1] is reported as “inactive”, the Potency [2] is reported as “inactive” and the Potency [3] is reported as “inactive”. For the same molecule, the Potency [5] was “inactive”, the Potency [15] was “inactive” and the Potency [16] was “inactive”. The outcome [6] was “inactive”, the Potency [7] was “inactive” and the Potency [17] was “inactive”. For the same molecule, the Potency [10] was “inactive” and the Potency [13] was “inactive”.
For CN1CCc2cc3c(c4c2C1(C)C(=O)c1cc(O)ccc1-4)OCO3 (stereo not given), the Potency [18] was “inactive”, the Potency [5] was “inactive” and the Potency [16] was “inactive”. The outcome [6] was “inactive”, the Potency [7] was “inactive” and the Potency [8] was 23.5 µM (active). The Potency [9] was 1.48 µM (active), the Potency [10] was 13.3 µM (active) and the Potency [11] was “inactive”. For the same molecule, the outcome [12] was “inactive”.
For CC1=C(C)C(=O)OC(C(C)C2(O)CCC3C4C5OC5C5(O)CC=CC(=O)C5(C)C4CCC32C)C1 (stereo not given), the Potency [1] was “inactive”, the Potency [18] was “inactive” and the Potency [3] was “inactive”. For the same molecule, the Potency [5] was “inactive”, the Potency [16] was “inactive” and the outcome [6] was “inactive”. For the same molecule, the Potency [7] was “inactive”, the Potency [8] was “inactive” and the Potency [9] was 13.2 µM (active). For the same molecule, the Potency [17] was “inactive”, the Potency [10] was “inactive” and the Potency [11] was 18.6 µM (active). The outcome [12] was “inactive”.
In the case of COc1ccc([C@@H]2c3cc4c(cc3C[C@H](C)C2C)OCO4)cc1OC (stereo not given in full), the Potency [1] is reported as “inactive”, the Potency [2] is reported as “inactive” and the Potency [3] is reported as “inactive”. For the same molecule, the Potency [4] was 10.5 µM (active), the Potency [5] was “inactive” and the Potency [15] was “inactive”. For the same molecule, the Potency [7] was “inactive”, the Potency [8] was 3.72 µM (active) and the Potency [17] was “inactive”. For the same molecule, the Potency [11] was “inactive”, the outcome [12] was “inactive” and the Potency [13] was 27 µM (active). For the same molecule, the Potency [14] was “inactive”.
With C/C1=C/[C@@H](C)[C@H](O)C/C=C/CC/C=C/C(=O)O[C@@H]1[C@H](C)C(=O)CCCC1CC(=O)NC(=O)C1 the Potency [1] was “inactive”, the Potency [18] was “inactive” and the Potency [4] was 10.5 µM (active). The Potency [15] was “inactive”, the outcome [6] was “inactive” and the Potency [7] was “inactive”. For the same molecule, the Potency [8] was “inactive”, the Potency [9] was 5.26 µM (active) and the Potency [17] was “inactive”. For the same molecule, the Potency [10] was 18.8 µM (active), the Potency [19] was “inactive” and the outcome [12] was “inactive”.
With C[C@H]1CCC2(OC1)O[C@H]1C[C@H]3[C@@H]4CC(=O)[C@]5(O)C[C@H](O)CC[C@@]5(C)[C@H]4CC[C@@]3(C)[C@H]1[C@H]2C (stereo not given in full) the Potency [1] was “inactive”, the Potency [2] was “inactive” and the Potency [3] was “inactive”. The Potency [15] was “inactive”, the Potency [16] was “inactive” and the Potency [7] was “inactive”. For the same molecule, the Potency [17] was “inactive”, the Potency [11] was 2.09 µM (active) and the Potency [14] was “inactive”.
For O=C1CCC(=O)N(O)CCCCCNC(=O)CCC(=O)N(O)CCCCCNC(=O)CCC(=O)N(O)CCCCCN1, the Potency [2] was 11.8 µM (active), the Potency [18] was “inactive” and the Potency [4] was 26.4 µM (active). For the same molecule, the Potency [5] was “inactive”, the Potency [16] was “inactive” and the outcome [6] was “inactive”. For the same molecule, the Potency [8] was “inactive”, the Potency [9] was 4.18 µM (active) and the Potency [10] was “inactive”. The Potency [19] was 4720 nM (active), the Potency [11] was “inactive” and the outcome [12] was “inactive”. The Potency [14] was “inactive”.
For C[C@H](CCC(O)C(C)(O)CO)[C@@]1(O)CC[C@@]2(C)C3=C(CC[C@@]21C)[C@@]1(C)CCC(OC(=O)CCC(=O)O)C(C)(C)[C@@H]1CC3 (stereo not given in full), the Potency [1] was “inactive”, the Potency [2] was “inactive” and the Potency [3] was “inactive”. For the same molecule, the Potency [4] was “inactive”, the Potency [5] was “inactive” and the outcome [6] was “inactive”. The Potency [7] was “inactive”, the Potency [8] was “inactive” and the Potency [9] was “inactive”. For the same molecule, the Potency [17] was “inactive”, the Potency [10] was 14.9 µM (active) and the Potency [13] was “inactive”.
For C=C[C@]1(C)CC[C@@H]([C@H](C)C(=O)/C=C/C(C)(C)O)O1, the Potency [1] was “inactive”, the Potency [18] was “inactive” and the Potency [3] was “inactive”. The Potency [5] was “inactive”, the Potency [16] was “inactive” and the outcome [6] was “inactive”. The Potency [8] was “inactive”, the Potency [17] was “inactive” and the Potency [10] was “inactive”. For the same molecule, the Potency [19] was “inactive”, the Potency [11] was 16.6 µM (active) and the outcome [12] was “inactive”.
In the case of CC1=C[C@H]2[C@H]3C(=O)C(c4ccc(O)cc4)=C[C@@]3(c3ccc(O)cc3)[C@@H]1C(=O)[C@]2(C)O, the Potency [1] is reported as “inactive”, the Potency [2] is reported as “inactive” and the Potency [18] is reported as “inactive”. The Potency [4] was 0.418 µM (active), the Potency [15] was “inactive” and the outcome [6] was “inactive”. The Potency [8] was 3.72 µM (active), the Potency [9] was 0.209 µM (active) and the Potency [17] was “inactive”. For the same molecule, the Potency [10] was “inactive”, the Potency [19] was 1.9 nM (active) and the Potency [13] was 0.48 µM (active). The Potency [14] was “inactive”.
With COc1cc2oc3ccccc3c(=O)c2cc1OC the Potency [1] was “inactive”, the Potency [2] was “inactive” and the Potency [18] was “inactive”. For the same molecule, the Potency [3] was 30.6 µM (active), the Potency [5] was “inactive” and the Potency [16] was “inactive”. The outcome [6] was “inactive”, the Potency [17] was “inactive” and the Potency [10] was “inactive”. For the same molecule, the Potency [19] was 4.9 nM (active), the Potency [11] was 3.41 µM (active) and the outcome [12] was “inactive”. For the same molecule, the Potency [13] was “inactive”.
